Shown are actives, neighbours in structure and some others; about 4.3% of the full set was active somewhere.
esBAF inh: inhibitors of esBAF chromatin remodeling in mouse ES cells | Bmi1-luciferase knock-in reporter, 24 h; 100% = twice the neutral-well signal | reporter increase, % at 12.5 µM | actives 2% (n = 350,000); in the data active = activation above about 40%; inconclusive = no clear call, values can overlap the other calls;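 note: 0% = median of the plate's neutral control wells and 100% = double that signal; a rise in the Bmi1 reporter signal indicates esBAF inhibition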
MITF act: activators of MITF-driven TRPM1 promoter activity in SK-MEL-5 cells | SK-MEL-5 TRPM1-promoter luciferase, 24 h; % of positive control, neutral wells = 0 | activation, % at 12.5 µM | actives 0.75% (n = 300,000);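 active = mean activation of at least 80% with every replicate also reaching 80%; inconclusive = mean reaches 80% but some replicate falls short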;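 note: 0% = neutral control wells and 100% = parthenolide positive control wells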
FGF22 binding: binders of recombinant human FGF22 by thermal shift. actives 1.5% (n = 340,000). SYPRO orange fluorescence; percent of sucrose octasulfate shift, DMSO zero. Q9HCT0. activity (Tm shift, normalised), % at 9.99 µM. AID 651658;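 active = mean Tm shift, scaled 0 neutral to 100 positive control, at about 1.3% or above, every replicate too, limit read from the data; inconclusive = no clear call, values can overlap the other calls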
Wnt act: Wnt/beta-catenin pathway activation. Wnt/beta-catenin reporter cell assay, activator, plate reader. activation, % at 9.35 µM. actives 1.2% (n = 300,000); in the data active = activation above about 30%, passing the limit was not always enough; inconclusive = no clear call, values can overlap the other calls;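 note: 0% = neutral control wells and 100% = positive control wells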
AF4-AF9 inh: blocks AF4 peptide binding to human AF9; AlphaScreen, biotin-AF4 peptide binding to FLAG-AF9; inhibition, % at 10 µM; actives 0.47% (n = 350,000); AID 651704;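 active = every replicate reaching a set inhibition limit, whatever the replicate mean, cut at about 25% in these data; inconclusive = mean inhibition reaches that limit but some replicates miss it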;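 note: 0% = plate neutral control median and 100% = total signal loss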
Target sequence (P42568 whole entry, looked up): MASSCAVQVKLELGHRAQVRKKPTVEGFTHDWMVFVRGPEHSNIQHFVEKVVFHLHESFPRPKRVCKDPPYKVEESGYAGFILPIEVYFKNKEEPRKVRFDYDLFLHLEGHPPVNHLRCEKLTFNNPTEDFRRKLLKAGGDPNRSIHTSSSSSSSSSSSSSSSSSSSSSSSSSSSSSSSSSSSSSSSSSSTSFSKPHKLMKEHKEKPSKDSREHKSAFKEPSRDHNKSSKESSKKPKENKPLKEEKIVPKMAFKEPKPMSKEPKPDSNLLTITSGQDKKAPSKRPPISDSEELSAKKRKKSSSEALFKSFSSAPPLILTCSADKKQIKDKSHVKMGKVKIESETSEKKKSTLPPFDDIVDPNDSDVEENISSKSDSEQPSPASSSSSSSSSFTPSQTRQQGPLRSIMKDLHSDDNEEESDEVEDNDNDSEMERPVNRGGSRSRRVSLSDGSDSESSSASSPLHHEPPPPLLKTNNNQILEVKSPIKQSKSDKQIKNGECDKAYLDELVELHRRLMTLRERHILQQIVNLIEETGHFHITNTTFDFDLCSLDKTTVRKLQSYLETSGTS
SMARCA2 activ: increases SMARCA2 function in MMTV reporter cells; MG213 cells, MMTV-luciferase reporter, dexamethasone, overnight; activation, % at 9.1 µM; actives 1% (n = 370,000); AID 652017; in the data active = activation above about 7.8%;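 note: 0% = vehicle wells and 100% = reference activator wells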
SMARCA2 conf: confirmation of SMARCA2 (BRM) function activators. AID 652260. activation, % at 9.1 µM. shares compounds with SMARCA2 activ. actives 30% (n = 3,500). MG213 cells, MMTV-luciferase with dexamethasone, luminescence, overnight; MG213 cells expressing E1A, Rb sequestered; DMSO wells 0%, reference activator 100%;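 active = activation above its plate's cutoff, the mean activation of tested wells plus 3 SD, cut at about 7.9% in these data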
GAL4-VP16 Luc: counter-screen for SMARCA2 activators: GAL4-VP16 luciferase reporter activation; actives 41% (n = 3,500); AID 686939; HEK293 GAL4-VP16 pG5luc reporter, luciferase luminescence; scaled: DMSO wells 0%, SAHA wells 100%; shares compounds with SMARCA2 activ; activation, % at 9.1 µM;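 active = activation above the solvent-only control well mean plus 3 SD, averaged across control plates, cut at about 5.2% in these data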
* marks the source's active call; other numbers are inactive results; ? = inconclusive; nt = not tested or not shown.

SMILES	esBAF inh	MITF act	FGF22 binding	Wnt act	AF4-AF9 inh	SMARCA2 activ	SMARCA2 conf	GAL4-VP16 Luc
CCc1nnc(N/N=C/c2cc(Br)c(O)cc2O)n1N	-6.0	-8.9	-0.7	-1.2	1.5	0.7	nt	nt
COc1ccc(/C=C/C(=O)NC(=S)Nc2ccc(S(=O)(=O)Nc3nccnc3OC)cc2)cc1	nt	-0.2	nt	12.0	nt	13.0*	0.7	0.9
CN1CCN(C(=O)C[C@@H]2C[C@@H]3c4cc(NC(=O)NC5CCCCC5)ccc4O[C@@H]3[C@H](CO)O2)CC1	-4.1	nt	0.0	nt	-0.5	nt	nt	nt
O=C(N=Nc1c(O)[nH]c2ccccc12)c1cc(NS(=O)(=O)c2cccs2)cc(NS(=O)(=O)c2cccs2)c1	nt	-13.6	0.2	-1.3	-0.9	-2.1	nt	nt
Cc1ccc2nc(NC(=S)NC(=O)c3ccco3)sc2c1	nt	42.1	-0.1	20.3	9.2	17.0*	9.5*	15.1*
COc1ccc(C(=O)NCCN(C)C)c2nc3ccccc3cc12	nt	nt	-0.1	-2.5	7.2	12.4*	95.0*	7.3*
CCc1cccc(NC(=O)NC2CCCCC2)c1	-18.2	6.8	nt	nt	nt	0.4	nt	nt
CC1=CC(C)(C)NC(=S)N1c1ccc(C)cc1	8.3	-2.2	nt	nt	nt	-2.2	nt	nt
CCN1CCC(=NNC(=O)c2ccco2)CC1	6.0	6.9	nt	-0.5	nt	13.8*	-1.5	-0.6
Cc1ccsc1C(=O)NNC(=O)C1CC=CCC1C(=O)O (stereo not drawn)	nt	1.5	1.1	9.8	-4.7	8.6*	2.6	2.4
CCOC(=O)C1CCCN(C(=O)/C=C/c2ccc(Cl)cc2)C1 (stereo not drawn)	nt	-7.4	-0.2	8.5	-2.5	0.8	nt	nt
CCCCNc1cccc2c1S(=O)(=O)N[C@H](CC(C)C)CO2	nt	nt	-0.2	-2.7	-1.3	-6.5	nt	nt
COc1ccc(CN2CCNC(=O)C2CC(=O)O)cc1OC (stereo not drawn)	6.2	-13.2	0.1	-2.7	-1.9	12.4*	-1.4	0.4
CCOC(=O)N1CCN(C(=O)CS(=O)(=O)c2cn(Cc3ccc(F)cc3)c3ccccc23)CC1	6.5	nt	-0.1	-0.1	-8.9	8.0*	-1.5	2.5
Cn1cnc(S(=O)(=O)N2C[C@@H](O)COC[C@H]3O[C@@H](CC(=O)NCc4cccc(F)c4)CC[C@@H]32)c1	-6.2	nt	0.0	nt	-1.3	nt	nt	nt
Cc1cc(C(=O)Nc2cccc(C)c2C)n(-c2ccccc2)n1	26.9	9.9	0.0	6.0	1.0	0.2	nt	nt
CCCn1nnnc1NC(=O)c1ccc(C)cc1Cl	14.3	7.3	0.1	-0.3	8.7	8.0*	-1.2	0.0
C[C@H]1CN([C@@H](C)CO)C(=O)c2cc(NC(=O)NC3CCCCC3)ccc2O[C@H]1CN(C)S(C)(=O)=O	-0.4	nt	-0.1	nt	-3.5	nt	nt	nt
c1ccc(-c2nnc(-c3ccco3)o2)cc1	39.7	nt	nt	nt	nt	8.4*	7.2	9.0*
Cc1noc(C)c1-c1ccc(C(=O)Nc2ccccc2)c2occc12	57.1*	nt	-0.2	-0.8	0.5	12.0*	4.3	16.1*
CC(=O)c1ccc(OCCCC(=O)OCc2nnc(-c3ccc(Cl)cc3)o2)cc1	nt	nt	nt	-1.5	nt	8.3*	8.4*	0.2
COc1cccc(Nc2nc3cc(OC)ccc3cc2C#N)c1	nt	-5.4	-0.3	4.4	-2.1	-2.9	nt	nt
Cc1ccc(Cc2c(-c3cccc(Br)c3)nc3ccc(C)cn23)cc1	nt	nt	0.0	-1.1	0.8	5.6	nt	nt
COc1ccc(-c2cc(=O)c3ccccc3s2)cc1	11.5	40.3	0.1	-0.3	3.5	8.8*	4.2	9.7*
CC(C)C(=O)Nc1ccc2c(c1)C(=O)N(C)[C@H]1CC[C@H](CC(=O)NCc3ccccc3)O[C@@H]1CO2	-5.6	nt	-0.5	nt	2.1	nt	nt	nt
